Compound activity deposited in PubChem by National Center for Advancing Translational Sciences (NCATS).
Most compounds without a hit are left out; they make up all but 2.5% or so of the library.
Casp7 inh: caspase-7 (human) inhibition, allosteric or competitive. P55210. recombinant caspase-7, Ac-DEVD-AFC fluorescence rate. Potency, µM (titrated, usually from 57.5 µM), for the others: at the top dose activity change, negative = inhibition, hits mostly inhibitors. 75,000 tested, 0.02% active; active means well fitted inhibition curve with a large enough effect in the main read-out, with a control signal flat, not every such curve was filed as active; inconclusive means small, poorly fitted or top-dose-only effect, or a change in a side signal; further: % of control where 0% means no effect
p53ts 39C kill: p53ts cell cytotoxicity, nonpermissive temperature; Potency, µM (top dose mostly 46.1 µM), for inactives: top-dose activity change, negative = cell killing, actives largely listed as cytotoxic; 130,000 tested, 1.5% active; H1299-p53A138V viability at 39C, ATP luminescence, 24 h; further: on the % scale 0 is the no-effect control and ±100 the full control effect; nearly all actives have a fitted effect of over 55% in size
FLuc inh: blocks Photinus pyralis firefly luciferase activity. Potency, µM (highest dose often 57.1 µM), for the others: top-dose activity change, negative = inhibition, hits mostly inhibitors. purified firefly luciferase, luminescence, 8 min. P08659. 72,000 tested, 2.2% active; further: on the % scale 0 is the no-effect control and ±100 the full control effect; nearly all actives have a fitted effect of over 40% in size
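qHTS concentration-response profiling: light output of P. pyralis luciferase with luciferin and 10 uM ATP, imidazole buffer pH 7.2. Read by luminescence after 8-min room-temperature incubation.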
Casp1 inh: caspase-1 (human) inhibition, allosteric or competitive; 75,000 tested, 0.03% active; Caspase-1 enzyme, Ac-WEHD-AFC fluorogenic rate; AID 900; Potency, µM (doses to about 57.5 µM), without a hit: at the highest dose activity change, negative = inhibition, actives largely listed as inhibitors; P29466;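 further: plate controls were vehicle for no effect and no substrate for full effect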
IkB sig inh: inhibitors of IkB signaling in ABC-DLBCL cells; AID 445; 110,000 tested, 0.04% active; Potency, µM (top dose mostly 57.1 µM), for the others: top-dose IkBa stabilization activation; ABC-DLBCL IkBa-CBG/CBR dual luciferase ratio, 4 h; response scale: scaled: untreated 0%, proteasome inhibitor 100%; active means well fitted curve in the direction sought with a large enough effect in the signal ratio, not every such curve was filed as active; inconclusive means small, poorly fitted or top-dose-only effect, or a change in a side signal; the % refers to the signal ratio;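 further: the direction sought is a rising ratio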
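In this assay, an IκBα–CBG68 fusion accumulates when IKK-driven degradation is blocked; native CBR normalizes for cell number. OCI-Ly3 cells were treated 4 h with compound and doxycycline, then green and red light read after Chroma-Glo addition.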
p53ts 32C tox: cytotoxicity in p53ts cells at permissive temperature; H1299-p53A138V at 32C, ATP luminescence viability, 24 h; Potency, µM (series often up to 46.1 µM), inactives show at the highest dose activity change, negative = cytotoxicity, hits mostly cytotoxic; 130,000 tested, 0.93% active; AID 924;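 further: 0% = DMSO and -100% = full killing by reference compound; nearly all actives have a fitted effect of over 55% in size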
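Cells: H1299 p53ts (A138V), 600/well, pre-incubated 16–30 h at 37C. Cpd up to 46 uM, 24 h, 32C. Readout: ATPlite luminescence, 20 min RT. Normalization: DMSO vs tamoxifen 100 uM. AC50 by Hill equation.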
An asterisk follows results filed as active; ? = inconclusive; . = not tested or not shown; [ ] = dose if it differs, or a comment. Unless noted, the call rests on the fitted dose curve; in most records, active means well fitted curve in the direction sought with a large enough effect; inconclusive means small, poorly fitted or top-dose-only effect, or another doubt; inactive means no such curve, though single readings can be large; an effect the other way counts as inactive or inconclusive. Potency means the concentration at half of the fitted maximal effect.

SMILES	Casp7 inh	p53ts 39C kill	FLuc inh	Casp1 inh	IkB sig inh	p53ts 32C tox
CCN(CC)C(=O)Nc1ccc2c(c1)N(Cc1ccccc1)C(=O)c1ccccc1S2	.	8%	.	.	1%	3%
CC(=O)Nc1cccc(NC(=O)c2cc3ccccc3o2)c1	0%	6.3µM*	13µM*	1%	?	13µM*
OCCNCCCOc1cccc(Cl)c1Cl	0%	13µM*	1%	1%	-1%	?
CC(C)(C)OC(=O)N1CCC(c2c(C(=O)NCCN3CCC(Cc4ccccc4)CC3)cnn2-c2cccc(Cl)c2)CC1	.	20µM*	.	.	?	?
N#Cc1c[nH]n2c(NC3CCCC3)c(-c3cccc(Cl)c3)nc12	.	0%	.	.	?	-2%
Cc1sc2ncnc(Sc3nnnn3-c3ccc(Cl)cc3)c2c1C	0%	5µM*	-1%	-3%	?	10µM*
COC(=O)C1C(=O)c2c([nH]c(C(=O)OC3CCCCC3)c2C)CC1C (configuration not stated)	-1%	-17%	1µM*	-7%	-3%	-12%
Cc1ccc(-n2ncc3c(N4CCN(c5ccc(F)cc5)CC4)ncnc32)cc1	.	-29%	.	.	?	10%
c1cnc2c(c1)ccc1cccnc12	1%	3.2µM*	0%[11.4 µM]	-2%	1%[11.4 µM]	?
CCN(CC)c1ccc(NC(=O)c2cccc(OC)c2)c(C)c1	-1%	7%	-1%	3%	1%	7%
COc1ccc(-c2cc(C(N)=O)nc(N3CCCCCC3)n2)cc1	-2%	10µM*	7.9µM*	-1%	?	7.9µM*
OC(CNCc1ccco1)Cn1c2ccccc2c2ccccc21 (configuration not stated)	1%	13µM*	3%	-2%	?	?
O=Nc1c(-c2c(O)[nH]c3cc(Br)ccc23)[nH]c2ccccc12	-2%	13µM*	.	-5%	.	13µM*
Cc1ccc2nc(NC(=O)c3cccs3)sc2c1	-2%	7.9µM*	2µM*	3%	?	?
CCCCN1C(=O)c2[nH]nc(-c3ccccc3O)c2C1c1ccc(OCc2ccccc2)c(OC)c1 (configuration not stated)	.	-11%	.	.	?	25%
CCN(c1cccc(C)c1)S(=O)(=O)c1ccc(N2CCCCS2(=O)=O)cc1	.	20%	.	.	-1%	3%
Cc1ccc2scc(N3CCCCC3)c(=O)c2c1	.	16µM*	.	.	31%	13µM*
c1cc2c(cc1Nc1nc(-c3ccc4c(c3)OCO4)cs1)OCCO2	-5%	-17%	13µM*	-3%	?	-19%
CCCN1CCN(CCCNC(=O)C2CCCN(c3nc4ccc(OCC)cc4s3)C2)CC1 (configuration not stated)	0%	?	7.9µM*	1%	?	?
O=C(NCc1ccco1)c1cc(-c2ccc3c(c2)OCO3)on1	0%	-30%	-8%	-1%	1%	-16%
Nc1ccc(-c2nc3ccccc3[nH]2)cc1	0%	?	16µM*	-1%	16%	10µM*
COc1ccc(OC)c(CCNC(=O)c2c(C)oc3ncn(C)c(=O)c23)c1	.	16%	.	.	?	-7%
O=C(Nc1ccc(-c2nc3cccnc3s2)cc1)c1ccco1	-29%	?	3.2µM*	-11%	?	?
Cc1ccc(-c2cc(C(=O)N3CCOCC3)c3ccccc3n2)cc1	-8%	?	13µM*	-2%	0%	?
O=S(=O)(Nc1cccc(-c2ccc(N3CCCC3)nn2)c1)c1cc(F)ccc1F	.	-17%	.	.	-3%	-12%
SMILES	Casp7 inh	p53ts 39C kill	FLuc inh	Casp1 inh	IkB sig inh	p53ts 32C tox
C=Cc1ccc(Cn2c(C(=O)O)c(CNC3CCCCC3)c3ccc(C)cc32)cc1	.	-18%	.	.	0%	12%
CC(=O)c1cc2ccccc2oc1=O	3%[25.7 µM]	-6%[20.6 µM]	-2%[25.5 µM]	1%[25.7 µM]	0%[25.6 µM]	2%[20.6 µM]
Cc1ccc(C(C(=O)NCc2ccc(F)cc2)N(C(=O)c2csnn2)C2CC2)o1 (configuration not stated)	-2%	-24%	-6%	1%	3%	5%
O=C(Nc1nc2c(F)cc(F)cc2s1)c1ccc2c(c1)OCCO2	.	?	.	.	2%	?
CCCCn1nc(NC(=O)c2cccs2)c2cc3cc(OC)ccc3nc21	?	7%	?	.	?	-6%
COC(=O)CSc1nc2cc(C)cc(C)c2cc1C#N	-21%	4%	-3%	.	-1%	6%
CCc1ccc(CNC(=O)C2CCN(c3nn4cc(-c5ccc(OC)cc5)nc4s3)CC2)cc1	.	.	.	.	.	-9%
COc1cc(NC(=O)c2csc3c2CCCC3)ncn1	0%	?	13µM*	2%	1%	?
CCN1C(=S)SC(=O)C1=C1C=C(C)N(Cc2ccco2)C(C)=C1	-10%	-1%	10µM*	-12%	-3%	7%
Cn1c(=O)c2c(-c3ccccc3)n3c(c2n(C)c1=O)C(c1ccco1)Nc1ccccc1-3 (configuration not stated)	.	2%	.	.	-3%	3%
c1ccc2c(c1)CCN(c1nc3cc4c(cc3s1)OCCO4)C2	-28%	2µM*	0.32µM*	-3%	?	1.6µM*
Cc1ccc(C)c(N2CCN(CCCNC(=O)c3ccc4nc(N5CCC(C)CC5)sc4c3)CC2)c1	.	13µM*	.	.	?	-6%
O=C(Nc1ccc2nccnc2c1)c1cnccn1	0%	-13%	-7%	-4%	6%	-16%
C=CCN(CC=C)S(=O)(=O)c1ncn[nH]1	0%	1%	3%	1%	0%	2%
CCc1ccc(Nc2nc3c(S(=O)(=O)c4cccc(Cl)c4)nnn3c3ccsc23)cc1	.	-10%	.	.	-1%	0%
CCNC(=O)CC1C(=O)N(c2ccccc2)C(=O)N1Cc1ccc(OC)cc1 (configuration not stated)	1%	1%	3%	2%	2%	2%
CC(=O)c1ccc(NC(=O)c2nc3ccccc3n(C)c2=O)cc1	.	2.5µM*	.	.	-2%	2.5µM*
Cc1ccc(NC(=O)Cc2c(C(=O)O)c(C)cn2C)cc1Cl	.	-22%	.	.	-2%	1%
O=C(Nc1ccc(F)cc1)c1ncn(-c2ccccc2)n1	.	16µM*	.	.	?	?
O=C(CN1CCN(Cc2ccccc2)CC1)N/N=C/c1c[nH]c2ccccc12	.	-7%	.	.	.	7%
